From PubChem BioAssay
The source made the active and inactive calls.

Key:
[1] = system: Plasmodium falciparum Sir2 (PF13_0152, Sir2A); assay: pfSir2 binders on small-molecule microarrays, primary screen, biochemical, small-molecule microarray, 635 nm fluorescence (AID 1098); settings: small-molecule microarray binding, fluorescence 635 nm; higher = more signal;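 also: score merges spot fluorescence intensity with its signal-to-noise ratio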
[2] = small-molecule microarray binders of probe aDKK1, primary screen, biochemical, biotinylated probe, 635/667 nm fluorescence (AID 1099); settings: higher = more signal;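 also: score merges 667nm spot fluorescence with signal to noise across triplicate slides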
[3] = small-molecule microarray binders of probe aCHRDL2, primary screen, biochemical, biotinylated probe, 635/667 nm fluorescence (AID 1100); settings: higher = more signal
[4] = splicing luciferase reporter signal modulators, primary screen, spliceosome inhibition project, cell-based, HEK293, splice +/- reporter (AID 1101); settings: luminescence, 24 h, higher = more signal, called active from +8 up or from −8 down;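 also: HEK293 cells carrying a splicing-competent luciferase reporter gene; test concentration not given here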
[5] = biological target: Fibroblast growth factor 10 (Homo sapiens) (UniProt O15520); assay: FGF10 binders on small-molecule microarrays, primary screen, biochemical, small-molecule microarray, 635 nm fluorescence (AID 1102); settings: FGF10 binding, fluorescence 635 nm, higher = more signal
[6] = system: glycogen synthase kinase-3 (GSK3A per assay name; protocol says GSK3B); assay: GSK3 binders on small-molecule microarrays, primary screen, biochemical, small-molecule microarray, 635 nm fluorescence, GSK3A (AID 1103); settings: small-molecule microarray binding, fluorescence 635 nm; higher = more signal; also: the record names both GSK3A and GSK3B
[7] = biological target: Epidermal growth factor receptor (Homo sapiens) (UniProt P00533); assay: EGFR binders on small-molecule microarrays, primary screen, biochemical, small-molecule microarray, 635 nm fluorescence (AID 1104); settings: EGFR binding, higher = more signal;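 also: score merges 667 nm emission intensity with spot signal to noise over triplicate slides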
[8] = biological target: Follistatin-related protein 3 (Homo sapiens) (UniProt O95633); assay: FSTL3 binders on small-molecule microarrays, primary screen, biochemical, small-molecule microarray, 635 nm fluorescence (AID 1105); settings: FSTL3 binding, higher = more signal;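 also: score merges emission near 667 nm and signal to noise per printed spot across three slides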
[9] = biological target: Dickkopf-related protein 1 (Homo sapiens) (UniProt O94907); assay: DKK1 binders on small-molecule microarrays, primary screen, biochemical, small-molecule microarray, 635 nm fluorescence scan (AID 1106); settings: DKK1 binding, higher = more signal;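 also: score merges emission near 667 nm with signal to noise over three replicate slides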
[10] = system: Inhibin beta A chain (activin A); assay: INHBA (activin A) binders on microarrays, primary screen, biochemical, small-molecule microarray, 635 nm fluorescence scan (AID 1107); settings: small-molecule microarray binding, higher = more signal;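 also: mouse activin A protein probed at 4.33 µg/mL on printed slides; score merges bound-protein fluorescence near 667 nm with spot signal-to-noise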
[11] = system: Human papillomavirus type 1a protein E7 (residues 44-93); assay: HPV1a E7 fragment binders on microarrays, primary screen, biochemical, small-molecule microarray, residues 44-93, 635 nm fluorescence (AID 1108); settings: small-molecule microarray binding, fluorescence 635 nm; higher = more signal;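 also: E7 fragment applied at 1 µg/mL in TBST for 1 h at 4 C; score combines spot fluorescence with its signal to noise ratio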
[12] = modulators of HCV replicon luciferase signal, primary screen, HCV replication inhibitor project, Huh7 cells, luciferase reporter (AID 1109); settings: 48 h, higher = more signal;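 also: huh7 hepatoma cells harbouring a luciferase neomycin HCV replicon reporter; luciferase luminescence as measure of HCV replicon replication; test concentration not given here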
[13] = biological target: Left-right determination factor 2 (Homo sapiens) (UniProt O00292); assay: LEFTY2 binders on small-molecule microarrays, primary screen, biochemical, small-molecule microarray, 635 nm fluorescence scan (AID 1110); settings: LEFTY2 binding, higher = more signal
[14] = biological target: Calmodulin-1 (Homo sapiens) (UniProt P0DP23); assay: CALM1 binders on microarrays, EGTA buffer, profiling panel, biochemical, small-molecule microarray, Cy5-labelled CALM1 (AID 1111); settings: Cy5-CALM1 binding fluorescence, higher = more signal;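 also: labelled calmodulin applied in Tris saline Tween buffer holding calcium plus EGTA and DTT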
[15] = biological target: Calmodulin-1 (Homo sapiens) (UniProt P0DP23); assay: calcium-bound CALM1 binders on microarrays, profiling panel, artefact control for SMM control-protein annotation, biochemical, small-molecule microarray, Cy5-labelled CALM1, plus calcium (AID 1112); settings: Cy5-CALM1 binding fluorescence, higher = more signal;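 also: score merges spot fluorescence with signal to noise from triplicate slides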
[16] = small-molecule microarray binders of probe aWnt5a, primary screen, biochemical, biotinylated probe, 635/667 nm fluorescence (AID 1113); settings: higher = more signal;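 also: score merges 667 nm fluorescence intensity with signal-to-noise per printed feature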
[17] = small-molecule microarray binders of probe aShh, primary screen, biochemical, biotinylated probe, 635/667 nm fluorescence (AID 1114); settings: higher = more signal;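 also: probe is biotin-labelled aShh protein from a stem cell growth factor screen; measures binding of labelled protein to compounds printed on the slide; score merges feature fluorescence at 667 nm with signal-to-noise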
[18] = small-molecule microarray binders of probe aNog, primary screen, biochemical, biotinylated probe, 635/667 nm fluorescence (AID 1115); settings: higher = more signal;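 also: probe is biotinylated aNog protein used at 0.15 µg/mL for 1 h at 4 C; z-score combines 667 nm fluorescence of each spot with its signal to noise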
[19] = biological target: Torsin-1A-interacting protein 1 (Homo sapiens) (UniProt Q5JTV8); assay: LAP1 binders from COS7 cell lysate, primary screen, small-molecule microarray, 635/667 nm fluorescence (AID 1116); settings: COS7-hLAP1 lysate binding, 635 nm fluorescence, higher = more signal
[20] = biological target: Alpha-bungarotoxin (Bungarus multicinctus) (UniProt P60615); assay: alpha-bungarotoxin binders on microarray, profiling panel, artefact control for SMM control protein annotation, biochemical, small-molecule microarray, Alexa647 label, 635/667 nm fluorescence (AID 1117); settings: alpha-BTX-A647 binding fluorescence, higher = more signal
Sequence of Alpha-bungarotoxin (Bungarus multicinctus) (P60615 whole entry, looked up): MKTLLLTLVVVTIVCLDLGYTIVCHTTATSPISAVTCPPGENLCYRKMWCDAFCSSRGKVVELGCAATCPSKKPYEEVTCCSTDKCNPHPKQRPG

Sequence of Follistatin-related protein 3 (Homo sapiens) (O95633 whole entry, looked up): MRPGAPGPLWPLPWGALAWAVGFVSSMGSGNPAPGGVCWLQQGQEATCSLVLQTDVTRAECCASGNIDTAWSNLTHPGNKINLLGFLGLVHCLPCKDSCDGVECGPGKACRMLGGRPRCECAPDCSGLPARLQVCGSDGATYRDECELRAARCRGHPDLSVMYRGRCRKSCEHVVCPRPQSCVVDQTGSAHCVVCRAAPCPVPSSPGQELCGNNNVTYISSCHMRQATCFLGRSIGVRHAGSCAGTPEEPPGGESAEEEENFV
Sequence of Fibroblast growth factor 10 (Homo sapiens) (O15520 whole entry, looked up): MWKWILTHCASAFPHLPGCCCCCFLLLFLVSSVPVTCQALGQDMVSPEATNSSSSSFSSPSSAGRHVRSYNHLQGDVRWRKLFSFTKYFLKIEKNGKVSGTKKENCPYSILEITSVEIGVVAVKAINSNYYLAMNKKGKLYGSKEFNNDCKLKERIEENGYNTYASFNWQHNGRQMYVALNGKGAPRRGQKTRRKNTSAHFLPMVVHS
Sequence of Left-right determination factor 2 (Homo sapiens) (O00292 whole entry, looked up): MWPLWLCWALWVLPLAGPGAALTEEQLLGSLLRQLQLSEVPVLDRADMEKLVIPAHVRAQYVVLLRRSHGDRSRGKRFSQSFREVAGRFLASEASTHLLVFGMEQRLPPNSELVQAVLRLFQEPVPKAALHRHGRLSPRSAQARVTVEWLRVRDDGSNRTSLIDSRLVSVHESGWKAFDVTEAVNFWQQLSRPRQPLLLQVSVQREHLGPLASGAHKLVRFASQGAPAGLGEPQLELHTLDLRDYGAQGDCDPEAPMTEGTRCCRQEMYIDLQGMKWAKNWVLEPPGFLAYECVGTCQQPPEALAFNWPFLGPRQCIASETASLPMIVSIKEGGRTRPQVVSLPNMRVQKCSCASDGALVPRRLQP
Sequence of Torsin-1A-interacting protein 1 (Homo sapiens) (Q5JTV8 whole entry, looked up): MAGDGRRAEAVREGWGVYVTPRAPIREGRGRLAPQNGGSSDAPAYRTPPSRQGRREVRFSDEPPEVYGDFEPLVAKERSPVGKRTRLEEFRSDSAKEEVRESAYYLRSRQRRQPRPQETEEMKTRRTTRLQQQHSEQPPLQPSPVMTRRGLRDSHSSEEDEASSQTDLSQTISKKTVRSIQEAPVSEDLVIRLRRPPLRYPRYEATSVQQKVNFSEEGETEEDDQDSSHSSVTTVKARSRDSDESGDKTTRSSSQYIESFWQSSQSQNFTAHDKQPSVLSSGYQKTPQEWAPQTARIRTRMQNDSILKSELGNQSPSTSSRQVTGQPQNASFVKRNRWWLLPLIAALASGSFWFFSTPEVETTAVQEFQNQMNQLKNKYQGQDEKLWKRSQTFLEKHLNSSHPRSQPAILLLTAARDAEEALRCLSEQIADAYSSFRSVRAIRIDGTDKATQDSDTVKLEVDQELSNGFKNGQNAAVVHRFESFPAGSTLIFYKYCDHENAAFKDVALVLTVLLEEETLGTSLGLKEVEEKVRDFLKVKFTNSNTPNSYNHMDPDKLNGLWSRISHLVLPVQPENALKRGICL
Sequence of Dickkopf-related protein 1 (Homo sapiens) (O94907 whole entry, looked up): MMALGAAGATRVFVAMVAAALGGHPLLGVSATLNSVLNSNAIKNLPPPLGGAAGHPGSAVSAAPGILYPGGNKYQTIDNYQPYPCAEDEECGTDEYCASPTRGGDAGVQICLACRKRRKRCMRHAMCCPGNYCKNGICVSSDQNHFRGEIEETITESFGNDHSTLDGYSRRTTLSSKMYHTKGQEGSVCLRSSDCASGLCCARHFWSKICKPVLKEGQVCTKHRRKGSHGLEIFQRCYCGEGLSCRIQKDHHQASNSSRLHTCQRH
Sequence of Epidermal growth factor receptor (Homo sapiens) (P00533 whole entry, looked up): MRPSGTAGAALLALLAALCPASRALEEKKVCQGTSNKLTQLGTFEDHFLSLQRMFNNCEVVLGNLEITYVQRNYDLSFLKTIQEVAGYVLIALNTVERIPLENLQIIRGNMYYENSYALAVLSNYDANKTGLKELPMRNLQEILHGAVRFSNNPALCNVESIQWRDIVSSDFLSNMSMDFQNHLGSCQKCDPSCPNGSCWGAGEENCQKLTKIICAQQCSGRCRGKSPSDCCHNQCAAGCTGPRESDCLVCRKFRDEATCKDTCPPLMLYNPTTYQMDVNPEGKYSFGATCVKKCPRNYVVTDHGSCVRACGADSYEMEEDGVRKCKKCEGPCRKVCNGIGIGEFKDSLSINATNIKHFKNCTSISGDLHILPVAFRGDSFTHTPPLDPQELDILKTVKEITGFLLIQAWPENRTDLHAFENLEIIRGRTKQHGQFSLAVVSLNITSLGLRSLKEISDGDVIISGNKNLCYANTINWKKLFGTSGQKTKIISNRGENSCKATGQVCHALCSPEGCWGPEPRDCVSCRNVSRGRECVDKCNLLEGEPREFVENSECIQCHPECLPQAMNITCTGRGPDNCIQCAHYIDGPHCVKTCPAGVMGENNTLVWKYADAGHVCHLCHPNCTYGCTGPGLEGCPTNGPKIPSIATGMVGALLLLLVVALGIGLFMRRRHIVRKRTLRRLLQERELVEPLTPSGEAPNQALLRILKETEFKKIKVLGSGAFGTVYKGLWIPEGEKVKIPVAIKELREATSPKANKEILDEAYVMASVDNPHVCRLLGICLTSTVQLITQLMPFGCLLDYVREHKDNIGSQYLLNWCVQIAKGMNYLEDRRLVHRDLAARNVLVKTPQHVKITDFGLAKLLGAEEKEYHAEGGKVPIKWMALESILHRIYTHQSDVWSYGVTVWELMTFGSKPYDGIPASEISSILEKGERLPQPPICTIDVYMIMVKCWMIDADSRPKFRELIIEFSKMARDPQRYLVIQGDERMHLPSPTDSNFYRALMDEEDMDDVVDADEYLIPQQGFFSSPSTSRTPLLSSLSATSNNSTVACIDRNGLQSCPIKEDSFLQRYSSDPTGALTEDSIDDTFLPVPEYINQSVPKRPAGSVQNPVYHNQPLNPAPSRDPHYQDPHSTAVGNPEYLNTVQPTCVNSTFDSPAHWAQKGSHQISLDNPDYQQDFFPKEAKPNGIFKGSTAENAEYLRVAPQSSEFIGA

Row | SMILES | composite z-score [1] | composite z-score [2] | composite z-score [3] | z-score [4] | composite z-score [5] | composite z-score [6] | composite z-score [7] | composite z-score [8] | composite z-score [9] | composite z-score [10] | composite z-score [11] | z-score [12] | composite z-score [13] | composite z-score [14] | composite z-score [15] | composite z-score [16] | composite z-score [17] | composite z-score [18] | composite z-score [19] | composite z-score [20]
1 | COC(=O)[C@@]1(Cc2ccc(OC)cc2)[C@@H]2[C@@H](CC(=O)[C@H]2CC(=O)C(=O)N(C)C)CN1C(=O)c1ccccc1 | 0.625 | 1.64 | 1.49 | -1.53 (inactive) | 1.27 | 1.18 | 0.638 | 1.17 | -0.458 | 0.18 | 1.42 | -2.35 | 0.243 | 2.66 | 1.51 | 0.346 | 2.46 | 0.899 | 1.51 | 1.67
2 | CCCC=C(CCC)[C@@H](NC(=O)c1ccc(C(=O)OC)cc1)c1ccc(C(=O)OC)cc1 | -0.427 | 0.816 | 0.48 | -1.32 (inactive) | -0.363 | -0.197 | -0.195 | -0.0762 | -0.158 | 0.804 | 0.981 | -0.682 | -0.634 | 1.48 | 1.06 | 0.313 | 1.45 | -0.316 | 0.253 | -0.037
3 | CC(C)c1ccc(NN2C(C(O)C3CCCCC3)C=CC3C(=O)N(c4ccccc4)C(=O)C32)cc1 (stereo not given) | 1.4 | 0.929 | 1.11 | 0.194 (inactive) | 0.802 | 1.24 | 0.478 | 1.11 | 0.794 | 0.874 | 0.324 | -0.482 | 0.176 | 2.23 | 0.842 | 0.0219 | -0.144 | 0.302 | 0.678 | 1.9
4 | C=C(CCCC)C(=O)CC[C@@H](OC(C)=O)c1ccc(OCCO)cc1 | 0.476 | -0.276 | -0.169 | 3.03 (inactive) | 1.48 | -0.198 | -0.678 | 0.824 | 0.268 | 0.204 | 0.159 | -1.98 | 0.125 | -0.537 | -1.29 | -0.1 | -0.0035 | -0.113 | 3.18 | -0.127
5 | C[C@@]1([C@@H](NS(=O)(=O)c2cccc3cccnc23)c2ccc(-c3ccccc3)cc2)C[C@H]1C1CCCCC1 | 0.15 | 0.778 | 1.19 | -1.19 (inactive) | -0.0983 | -0.472 | 0.0823 | 0.49 | -0.473 | 0.638 | 0.917 | -0.479 | -0.504 | 1.02 | 1.38 | 0.122 | 1.05 | 2 | 0.562 | 0.33
